The target in assay [1] is Mitogen-activated protein kinase 10 (Mus musculus) (UniProt Q61831). In words: JNK3 AlphaScreen Assay (AID 530; active = well fitted curve in either direction with a large enough effect, not every such curve was filed as active;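 note: kinase came from lysate of stimulated human HepG2 cells; signal reports phosphorylation of biotinylated GST-cJun 1-79 at Ser73 with 10 µM ATP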). Conditions: JNK3 lysate, c-Jun phosphorylation; series mostly up to 57.1 µM. A digest of the protocol: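 Inhibitors reduce antibody binding to phosphorylated biotin-cJun, lowering AlphaScreen luminescence. Lysates from HepG2 cells pre-activated by IL-1beta plus TNF-alpha supplied JNK3; compounds were titrated.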

Assay [2] has as its target Cytochrome P450 3A4 (Homo sapiens) (UniProt P08684). In words: qHTS Assay for Inhibitors and Substrates of Cytochrome P450 3A4 (AID 884). Note: nearly all actives have a fitted effect of over 50% in size. Note: potency is the fitted concentration of half-maximal effect. Particulars: recombinant CYP3A4, Luciferin-PPXE luminescence; series mostly up to 57.1 µM. A digest of the protocol:
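20 nM human CYP3A4 with 25 uM Luciferin-PPXE (at KM) in 200 mM KPO4, preincubated 10 min with compound; NADPH regeneration started a 60 min RT reaction. Luciferin detected by luminescence, normalized to 57 uM ketoconazole as full inhibition.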

The target is the same in assay [3]. In words: qHTS Assay for Activators of Cytochrome P450 3A4 (AID 885). Note: nearly all actives have a fitted effect of over 65% in size. Note: potency is the fitted concentration of half-maximal effect. Conditions: recombinant CYP3A4, Luciferin-PPXE luminescence, 60 min; series mostly up to 57.1 µM. A digest of the protocol:
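Steps: enzyme/substrate mix dispensed; compound added, 10 min RT; NADPH regeneration solution added, 60 min RT; luciferin detection buffer stops reaction; 20 min later luminescence measured.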
Background: qHTS replaces the single test concentration by a dilution series.

Inconclusive results are not listed. Entries that show only a call come without a potency. Active and inactive are the calls of the source. Unless noted, calls come from the whole dose curve; as a rule, active = well fitted curve in the direction sought with a large enough effect; inconclusive = small, poorly fitted or top-dose-only effect, or another doubt; inactive = no such curve, though single readings can be large; an effect the other way counts as inactive or inconclusive.

Sequence of Cytochrome P450 3A4 (Homo sapiens) (P08684 whole entry, looked up): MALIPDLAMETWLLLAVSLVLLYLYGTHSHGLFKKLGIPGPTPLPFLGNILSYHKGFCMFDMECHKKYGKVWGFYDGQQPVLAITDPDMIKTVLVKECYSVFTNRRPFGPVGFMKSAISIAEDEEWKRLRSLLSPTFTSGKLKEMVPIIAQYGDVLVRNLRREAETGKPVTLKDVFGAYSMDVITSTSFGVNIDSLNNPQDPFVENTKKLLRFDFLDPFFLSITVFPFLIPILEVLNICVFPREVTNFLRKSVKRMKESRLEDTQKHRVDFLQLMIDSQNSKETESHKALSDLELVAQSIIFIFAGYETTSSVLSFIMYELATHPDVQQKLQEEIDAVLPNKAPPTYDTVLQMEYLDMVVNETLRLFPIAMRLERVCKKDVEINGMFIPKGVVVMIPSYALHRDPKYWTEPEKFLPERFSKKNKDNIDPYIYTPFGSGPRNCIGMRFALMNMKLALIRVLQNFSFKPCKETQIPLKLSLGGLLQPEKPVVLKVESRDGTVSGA

For the molecule `CC(=O)N1CC=CC1(CC(C)C)C(=O)NCCc1c[nH]c2ccccc12` (centres undefined), the outcome in assay [1] was inactive. For the same molecule, the Potency in assay [2] is 3.98 µM (active). In addition, in assay [3], the Potency entry is “inactive”.

`CCCC[C@@H]1C[C@H]1[C@@H](NP(=O)(c1ccccc1)c1ccccc1)c1ccccc1OC`: in assay [1], the result was inactive. Moreover, the Potency in assay [2] was 3.98 µM (active). Besides, in assay [3], the Potency entry was “inactive”.

Turning to `COC(=O)c1ccc(C(NC(=O)OCc2ccccc2)/C(F)=C/[C@@H](C)C(=O)NC2CCCCC2)cc1` (some centres undefined), in assay [1], the outcome was inactive. For the same molecule, in assay [2], the Potency is 3.98 µM (active). Also, the Potency entry in assay [3] is “inactive”.

Take `C[C@@H]1C=C[C@](Cc2ccccc2)(C(=O)NCC2CC2)N1C(=O)c1ccccc1`: the result in assay [1] was inactive. Besides, the Potency in assay [2] is 12.6 µM (active). Further, the Potency entry in assay [3] is “inactive”.

Regarding `COC(=O)c1ccc(C(/C=C/[C@@H](C)C(=O)NCc2ccc(OC)c(O)c2)NC(=O)OCc2ccccc2)cc1` (some centres undefined), the result in assay [1] was inactive. Moreover, in assay [2], the Potency was 6.31 µM (active). Besides, in assay [3], the Potency result was “inactive”.

Regarding `CC(=O)N1[C@H](C)C=C[C@]1(Cc1ccccc1)C(=O)NCc1ccc(C)o1`, in assay [1], the molecule was classed as inactive. Moreover, the Potency in assay [2] is 5.01 µM (active). Also, in assay [3], the Potency entry is “inactive”.

`COC(=O)c1ccc(C(NC(=O)OCc2ccccc2)/C(C)=C/[C@@H](C)C(=O)N(C)Cc2cccnc2)cc1` (some centres undefined): the result in assay [1] was inactive. The Potency in assay [2] is 0.794 µM (active). Further, the Potency result in assay [3] is “inactive”.

Turning to `CC1=C(C(=O)OCc2ccccc2)C(C2CCCCC2)NC(=O)N1CCCCCC(=O)O` (centres undefined), in assay [1], the molecule was classed as inactive. The Potency result in assay [2] is “inactive”. Moreover, the Potency in assay [3] was 15.8 µM (active).

As to `CC(=O)N1[C@H](C)C=C[C@]1(Cc1ccccc1)C(=O)NCc1cc(F)cc(C(F)(F)F)c1`, in assay [1], the molecule was classed as inactive. In assay [2], the Potency is 3.16 µM (active). Also, the Potency entry in assay [3] was “inactive”.

As for `CNC(=O)[C@]1(C)C[C@H]1[C@H](NC(=O)[C@]1(C)C[C@H]1[C@H](NC(=O)OCc1ccccc1)c1ccccc1)c1ccccc1`, the result in assay [1] was inactive. Further, in assay [2], the Potency was 15.8 µM (active). Besides, in assay [3], the Potency entry was “inactive”.

In the case of `CC1=C(C(=O)OCc2ccccc2)C(c2ccccc2-c2ccccc2)NC(=O)N1CCCCCC(=O)O` (centres undefined), the result in assay [1] was inactive. Moreover, the Potency in assay [2] was 10 µM (active). For the same molecule, in assay [3], the Potency entry was “inactive”.

In the case of `COC(=O)c1ccc(C(NC(=O)OCc2ccccc2)/C(=C/[C@@H](C)C(=O)Nc2ccc(OC)cc2)c2cccnc2)cc1` (some centres undefined), in assay [1], the molecule was classed as inactive. Moreover, the Potency in assay [2] is 1 µM (active). Also, in assay [3], the Potency result is “inactive”.

Take `CC(=O)N1[C@H](C)C=C[C@]1(Cc1ccccc1)C(=O)NCCN1CCOCC1`: the molecule was called inactive in assay [1]. In assay [2], the Potency was 12.6 µM (active). For the same molecule, the Potency entry in assay [3] is “inactive”.

As for `COC(=O)N1CC=CC1(C)C(=O)NCc1cc(F)cc(C(F)(F)F)c1` (centres undefined), the molecule was called inactive in assay [1]. The Potency in assay [2] was 15.8 µM (active). Besides, the Potency result in assay [3] was “inactive”.

As for `COC(=O)c1ccc(C(NC(=O)OCc2ccccc2)/C(=C/[C@@H](C)C(=O)N(C)C)c2cccnc2)cc1` (some centres undefined), in assay [1], the molecule was called inactive. Besides, the Potency in assay [2] was 5.01 µM (active). For the same molecule, in assay [3], the Potency entry is “inactive”.

Consider `CNC(=O)[C@@]1(Cc2ccccc2)C=C[C@@H](C)N1C(=O)OC`, for which the result in assay [1] was inactive. In assay [2], the Potency is 12.6 µM (active). In addition, the Potency result in assay [3] was “inactive”.

For the molecule `CC(C)NC(=O)[C@@H]1C[C@@]1(C)[C@@H](NC(=O)OCc1ccccc1)c1ccccc1`, the call in assay [1] was inactive. The Potency in assay [2] was 10 µM (active). Besides, the Potency result in assay [3] is “inactive”.

`CC1(C)OCC(CSC2=C(SCC3COC(C)(C)O3)C(=O)c3ncccc3C2=O)O1` (centres undefined): the result in assay [1] was inactive. In addition, the Potency in assay [2] is 15.8 µM (active). Besides, the Potency entry in assay [3] was “inactive”.

Take `COC(=O)c1ccc(C(NC(=O)OCc2ccccc2)/C(C)=C/[C@@H](C)C(=O)NCCc2c[nH]c3ccc(OC)cc23)cc1` (some centres undefined): the molecule was classed as inactive in assay [1]. Also, in assay [2], the Potency is 2 µM (active). In addition, the Potency entry in assay [3] is “inactive”.

For the molecule `CCCCNC(=O)C(c1ccc(OCC(=O)OC)c(C(=O)OC)c1)N(Cc1ccccn1)C(=O)CCCCCN1C(=O)NC(c2ccc(-c3ccccc3)cc2)C(C(=O)OCc2ccccc2)=C1C` (centres undefined), the result in assay [1] was inactive. The Potency in assay [2] is 7.94 µM (active). The Potency result in assay [3] was “inactive”.

In the case of `COC(=O)c1ccc(C(NC(=O)OCc2ccccc2)/C(I)=C/[C@@H](C)C(=O)NCC2CC2)cc1` (some centres undefined), in assay [1], the call was inactive. Besides, the Potency in assay [2] was 3.98 µM (active). Further, the Potency entry in assay [3] was “inactive”.

Take `CC1(C(=O)NCCN2CCOCC2)C=CC2(CCCCC2)N1C(=O)c1ccccc1` (centres undefined): the molecule was called inactive in assay [1]. For the same molecule, the Potency in assay [2] is 7.94 µM (active). The Potency entry in assay [3] is “inactive”.

`CC(=O)N1CC=CC1(C)C(=O)NCc1cc(F)cc(C(F)(F)F)c1` (centres undefined): the call in assay [1] was inactive. In addition, the Potency in assay [2] is 15.8 µM (active). Further, the Potency entry in assay [3] was “inactive”.

For `CNC(=O)[C@H](C)/C=C/C(NC(=O)OCc1ccccc1)c1ccc(C(=O)OC)cc1` (some centres undefined), the call in assay [1] was inactive. Moreover, the Potency in assay [2] is 7.94 µM (active). The Potency entry in assay [3] is “inactive”.

For `C[C@H](NC(=O)[C@@H]1C[C@H]1[C@@H](NC(=O)OCc1ccccc1)c1ccccc1)c1ccccc1`, the outcome in assay [1] was inactive. Moreover, the Potency in assay [2] was 12.6 µM (active). For the same molecule, the Potency result in assay [3] is “inactive”.

On to `COC(=O)c1ccc(C(NC(=O)OCc2ccccc2)/C(=C/[C@@H](C)C(=O)NCCc2c[nH]c3ccccc23)c2cccnc2)cc1` (some centres undefined), for which the outcome in assay [1] was inactive. The Potency in assay [2] was 1.58 µM (active). The Potency result in assay [3] was “inactive”.

Turning to `COC(=O)c1ccc(C(NC(=O)OCc2ccccc2)/C(=C/[C@@H](C)C(=O)NCc2ccc(OC)c(OC)c2)c2cccnc2)cc1` (some centres undefined), the molecule was classed as inactive in assay [1]. Besides, the Potency in assay [2] was 3.16 µM (active). In assay [3], the Potency entry was “inactive”.

`CCCCCCN(C(=O)CCCCCN1C(=O)NC(c2ccccc2-c2ccccc2)C(C(=O)OCc2ccccc2)=C1C)C(C(=O)NCCCC)c1ccc(OCC(=O)OC)c(C(=O)OC)c1` (centres undefined): the outcome in assay [1] was inactive. The Potency in assay [2] is 6.31 µM (active). Further, the Potency result in assay [3] was “inactive”.

The record behind these values is PubChem BioAssay (NCATS).
